MCL1 BIM primary: inhibitors of MCL1 binding to BIM-BH3, primary screen, biochemical, fluorescence polarization | 320,000 tested, 0.68% active | GST-MCL1 / FITC-Bim-BH3 fluorescence polarization | inhibition, % at 10.9 µM;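 active means inhibition above the mean inhibition of all tested compounds plus 3 SD, set per campaign, cut at about 40% in these data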;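 further: 0% = DMSO wells and 100% = unlabeled Bim-BH3 peptide control; higher means more loss of mP so more displacement of Bim peptide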
Bcl-xL primary: inhibitors of human Bcl-xL, primary screen, biochemical, fluorescence polarization, HTS. 320,000 tested, 0.7% active. GST-Bcl-xL / FITC-Bim BH3 peptide fluorescence polarization. inhibition, % at 10.9 µM;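 active means inhibition above the mean of all tested compounds plus 3 SD, cutoff set per campaign, cut at about 30% in these data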;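 further: 0% = DMSO wells and 100% = unlabeled Bim-BH3 peptide competitor; inhibitors lower millipolarization by displacing the labeled peptide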
Target sequence (Q07817 whole entry, looked up): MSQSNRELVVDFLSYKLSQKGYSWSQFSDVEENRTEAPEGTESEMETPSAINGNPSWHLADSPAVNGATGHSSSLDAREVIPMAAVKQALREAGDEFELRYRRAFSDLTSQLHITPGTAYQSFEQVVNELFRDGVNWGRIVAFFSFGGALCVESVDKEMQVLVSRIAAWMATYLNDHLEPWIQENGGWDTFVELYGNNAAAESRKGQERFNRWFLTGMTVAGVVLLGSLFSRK
EBV gp42 block: Epstein-Barr virus gp42 inhibitors, primary screen, biochemical, uHTS, fluorescence polarization; 220,000 tested, 0.42% active; Glycoprotein 42 (Epstein-Barr virus (strain AG876)), Q1HVG2; AID 1085, 2008; Fluorescence polarization binding assay, mP read-out; inhibition, % (tested at 21.74 µM); in the data active means inhibition above about 50%
E coli Lon inh: inhibitors of E. coli Lon protease, primary screen, biochemical, fluorescence polarization | P0A9M0 | purified E. coli Lon protease | inhibition, % at 7.94 µM | 360,000 tested, 0.42% active | AID 602123, 2011; in the data active means inhibition above about 13%, passing the limit was not always enough;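 further: 0% = enzyme with probe and DMSO and 100% = no enzyme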
MEX-5 binding: MEX-5 zinc finger RNA-binding disruptors – biochemical, C. elegans, fluorescence polarization, MLPCN library, primary screen; Zinc finger protein mex-5 (Caenorhabditis elegans), Q9XUB2; MEX-5/FITC-TCR2 RNA binding; hits give low values; activity score (negative = inhibition of binding), % at 10 µM; 300,000 tested, 0.38% active; AID 1832, 2009;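 active means inhibition past about -25% in most replicates, and total fluorescence under double the plate's negative control median, limit read from the data; inconclusive means replicates evenly split on the limit, or fluorescence at least double controls; inactive means too little inhibition in most replicates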;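 further: 0% = DMSO and -100% = 5 µM competing unlabeled TCR2 RNA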
Target sequence (Q9XUB2 whole entry, looked up): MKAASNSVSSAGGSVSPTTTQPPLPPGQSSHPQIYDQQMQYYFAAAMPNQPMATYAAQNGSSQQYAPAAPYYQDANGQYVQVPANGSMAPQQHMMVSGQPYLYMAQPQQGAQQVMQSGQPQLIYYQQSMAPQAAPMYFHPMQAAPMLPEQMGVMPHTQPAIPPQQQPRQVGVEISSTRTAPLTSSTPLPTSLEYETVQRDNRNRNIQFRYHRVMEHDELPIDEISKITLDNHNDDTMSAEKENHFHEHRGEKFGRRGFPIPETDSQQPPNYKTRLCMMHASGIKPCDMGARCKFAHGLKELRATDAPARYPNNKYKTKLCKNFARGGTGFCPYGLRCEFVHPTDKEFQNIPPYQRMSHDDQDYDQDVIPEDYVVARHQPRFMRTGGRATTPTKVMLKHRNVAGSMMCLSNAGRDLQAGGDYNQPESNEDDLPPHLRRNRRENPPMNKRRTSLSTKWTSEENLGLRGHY
GLD-1 RNA inh: GLD-1/TGE RNA complex disruptors, primary screen, biochemical, fluorescence polarization; Female germline-specific tumor suppressor gld-1 (Caenorhabditis elegans), Q17339; purified GLD-1 + fluorescein TGE RNA; inhibition, % at 5.96 µM; 320,000 tested, 0.44% active;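 active means percent inhibition above a per-plate cutoff, the plate mean of test compounds plus 3 SD, cut at about 30% in these data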;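 further: 0% = DMSO wells with GLD-1 and probe and 100% = wells lacking GLD-1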
An asterisk follows results filed as active; i = inactive; ? = inconclusive; . = not tested or not shown. The list is not random: actives were taken first. Their share in the collection is about 1.5%.

SMILES	MCL1 BIM primary	Bcl-xL primary	EBV gp42 block	E coli Lon inh	MEX-5 binding	GLD-1 RNA inh
Cc1cc(O)c2c(c1O)C(=O)[C@]13C(=C2O)C(=O)[C@@H]2[C@@H](O)[C@H]1[C@@H]1[C@H](O)[C@H]3C(=O)C3=C(O)c4c(O)cc(C)c(O)c4C(=O)[C@]312	.	.	.	26.9*	.	29.8
CCOc1cc(/C=N/NC(=O)c2ccc(-c3csc(Nc4ccc(C)cc4)n3)cc2)ccc1OCC(=O)O	.	.	89.2*	-2.7	.	.
O=C/C(=C\Nc1ccccn1)c1nc2ccccc2o1	-0.2	4.5	-24.7	-16.5	-37.1*	-7.5
COc1cc(CC(=O)NCCCc2ccccc2)cc(OC)c1OC	1.2	2.4	.	-5.7	-0.2	3.2
O=C(CNC(=O)c1ccco1)NNC(=O)c1n[nH]c(=O)c2ccccc12	.	.	.	-3.9	.	1.9
Cc1cc(O)c2c(c1)C(=O)[C@@]13Oc4c5c(c(O)c6c(O)cc(C)cc46)C(=O)C[C@H](O)[C@H]5[C@@H]1[C@@H](O)CC(=O)C3=C2O	.	.	.	20.0*	.	.
N=c1c(C(=O)NC2CCCCC2)cc2c(=O)n3ccccc3nc2n1Cc1cccnc1	7.3	7.6	.	8.7	-34.9*	1.5
O=C(CNC(=O)c1ccccc1F)c1ccccc1	5.0	4.6	.	0.4	-1.8	9.1
CCCCC1=CC2=CC(=O)C(C)(OC(=O)c3cnc4ccccc4n3)C(=O)C2=CO1 (stereo unspecified)	96.0*	63.6*	22.8	.	?	96.5*
CCc1nc2ccc(C(=O)Nc3cccc(OCC(=O)N(C)C)c3)cn2c1N(C)C(=O)c1cccc(OC)c1	.	.	.	-3.6	.	.
COc1ccc(-c2c(C#N)c(N)nc3sc(C(=O)c4ccc(C)cc4)c(N)c23)cc1	-6.2	-3.9	74.6*	-21.6	-10.2	-3.4
CSc1nc(N(CCO)CCO)c2sc3nc(-c4ccco4)c4c(c3c2n1)CCC4	.	.	56.4*	-8.8	1.1	.
COC(=O)CCN1CCC2CC1c1cc(-c3cccc(C)c3)ccc12 (stereo unspecified)	.	.	.	3.1	.	.
CCOc1ccc(C2C3=C(CCCC3=O)Nc3ccc4ncccc4c32)cc1 (stereo unspecified)	2.5	0.8	4.1	3.3	0.9	6.8
CCc1ccc(S(=O)(=O)Nc2ccc(O)c3ccccc23)cc1	10.9	5.8	.	32.9	-2.8	1.7
Cc1c(N(C)S(=O)(=O)c2cc(C(=O)NCC3CCCO3)ccc2Cl)c(=O)n(-c2ccccc2)n1C (stereo unspecified)	7.4	5.3	.	3.5	-0.2	6.5
COc1ccccc1N1C(=O)c2cccc3c(C(=O)O)ccc(c23)C1=O	-3.9	5.0	-24.3	-0.1	-0.6	-0.2
COc1cc(OC)c(C(=O)OCC(=O)NC2CCCCCCC2)cc1OC	.	.	.	3.9	.	-2.2
C=CCn1c(O)c(CN2CCOCC2)c(C)c(C#N)c1=O	35.3	39.5*	.	-3.5	-5.4	28.2
COc1ccc(-c2coc3cc4oc(=O)cc(C)c4cc23)cc1F	2.7	0.7	-3.7	1.8	0.7	3.8
C/C(N)=C(/C#N)C(=O)CSc1ncnc2ccccc12	2.9	-2.3	-8.7	-14.2	-38.9*	-23.4
NS(=O)(=O)c1ccc(-c2ccc(/C=C3\NC(=S)NC3=O)o2)cc1	-106.0	-93.4	.	-167.6	-64.9*	-77.1
Cc1ccc(NS(=O)(=O)c2cc(NC(=O)C(C)Oc3ccccc3)ccc2C)c(C)c1 (stereo unspecified)	7.5	7.7	-7.9	9.6	-1.2	7.0
Cc1cc[n+](-c2[nH]c(=O)sc2/C=N/N=C(\[O-])c2ccccc2)cc1	34.9	26.0	24.5	10.8	-9.8	24.6
CCN1C(=O)/C(=C\c2cccs2)C(C(=O)OC)=C1C	-2.6	1.7	-22.1	-2.6	-78.0*	-4.7
SMILES	MCL1 BIM primary	Bcl-xL primary	EBV gp42 block	E coli Lon inh	MEX-5 binding	GLD-1 RNA inh
O=C(O)CSc1c2c(nc3cc(C(=O)N4CCOCC4)ccc13)CCCC2	36.2	37.1*	-8.9	5.0	-8.9	18.2
N#Cc1ccc[n+](CC(=O)c2ccc(Cl)cc2)c1	39.6	33.2*	.	-1.6	-3.7	15.6
O=C(N=Nc1c(O)[nH]c2ccccc12)c1cc(-c2ccc(F)cc2)n[nH]1	6.9	5.7	61.5*	9.6	0.2	10.3
O=c1c(/C=C(\O)c2ccccc2)nc2ccccc2n1-c1ccccc1	-78.3	-48.7	175.6*	i	-52.8*	-67.5
Cc1cc(C)n(-c2cccc(C(=O)O)c2)n1	-3.4	-1.5	-14.6	-13.9	0.4	10.5
CCCn1c(=N)c(C(=O)NCC2CCCO2)cc2c(=O)n3cccc(C)c3nc21 (stereo unspecified)	6.0	10.5	-4.8	-3.8	-26.9*	-2.2
COCCN1CCC(CNCc2c(C(=O)N3CCCCC3)nc3c(C)cccn23)C1 (stereo unspecified)	17.8	23.6	6.4	8.3	-48.9*	16.8
COc1ccc(N(C(=O)c2cnccn2)C(C(=O)NC2CCCCC2)c2ccccc2)cc1 (stereo unspecified)	-6.0	1.6	.	-12.7	-0.1	-0.5
CCCc1ccc2oc(C(=O)NCCc3nc(C(=O)OCC)cs3)c(C)c2c1	.	.	.	-8.2	-2.7	.
O=C(Nc1cccc2ncccc12)c1ccco1	-11.9	-6.7	.	2.4	-1.0	-5.0
COc1ccc(C2C(C(=O)c3ccco3)=C(O)C(=O)N2c2nnc(C)s2)cc1OC (stereo unspecified)	43.3*	44.9*	.	5.1	-11.9	18.8
Cc1[nH]nc2c1C(c1ccc(F)cc1)C(C#N)=C(N)O2 (stereo unspecified)	6.0	-2.8	-11.0	-19.1	-0.6	-0.7
Cc1cc(/C=C2\SC(=S)N(Cc3ccco3)C2=O)c(C)n1-c1ccccc1	-29.0	-10.4	55.5*	-150.3	-21.6	32.4*
O=C1Cc2ccccc2C(=O)N1Cc1cccc(Cl)c1	.	.	.	-3.6	2.9	.
Cc1ccc(S(=O)(=O)N2CCC(C(=O)N3CCc4ccccc43)CC2)cc1C	.	.	.	-4.8	.	.
NC(=O)c1ccc(S(=O)(=O)N2CCSCC2)cc1	21.2	5.2	.	-2.4	0.5	-4.5
Cc1ccccc1-n1c(=O)cc(NCC2CCCO2)[nH]c1=O (stereo unspecified)	16.9	35.8*	-17.0	-6.3	-1.8	10.6
Cn1cc(C2=C(c3ccc(Cl)cc3Cl)C(=O)NC2=O)c2ccccc21	24.0	60.5*	.	-64.4	?	-9.9
N=c1c(C(=O)NCc2ccc(F)cc2)cc2c(=O)n3ccccc3nc2n1Cc1cccnc1	39.3	41.2*	28.2	-12.2	?	2.9
C=CC1=C2C=C(C3CC3)N(C3CC3)C=C2C(=O)C(C)(OC(=O)c2ccco2)C1=O (stereo unspecified)	27.8	30.8*	.	10.9	-6.8	15.5
Cc1nc2ccc(NC(=O)NC(=O)c3c(Cl)cccc3Cl)cc2o1	3.5	43.1*	-6.5	5.2	1.0	2.1

Screening results: PubChem BioAssay, several laboratories
